The nature of assay [1]: kinase inhibitors against Plasmodium liver-stage infection, cell-based, known kinase inhibitor set, luminescence, hepatoma host viability (AID 624392).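 Also: infected cells incubated roughly two days before readout.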 The following applies: Plasmodium liver stage in hepatoma cells, luciferase luminescence, concentration not given here; liver cell % of control: measured here: host liver cell viability; parasite % of control: stronger effect = lower value.

Assay [2] in a line: modulators of glucocorticoid suppression of NF-kB, cell-based, luciferase, IL-1B stimulus, dexamethasone (AID 624486).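 As to percent of negative control (+Dex): 100% = mean signal of vehicle control wells on the plate.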 The following applies: NF-kB luciferase reporter, IL-1B + dexamethasone, luminescence; percent of negative control (+Dex): actives lie on both sides, concentration not given here; z-score: measured here: IL-1B alone, no Dex. For orientation: Reporter assays use an easily measured gene product as a stand-in for the process of interest.

The target of assay [3] is Cellular tumor antigen p53 (Homo sapiens) (UniProt P04637). Briefly: kinase inhibitors altering GFP-p53 stability in HPV16-positive cells, imaging, known kinase inhibitor set, EGFP/DsRed ratio (AID 1053116).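 Also: cells exposed to compounds for 24 h at 37 °C before reading.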 The following applies: stronger effect = higher value; EGFP object count: measured here: GFP-p53 positive objects count.
Assay [4] can be described thus: IRF3 reporter activation in THP-1 macrophages, cell-based, PMA-stimulated THP-1, luminescence (AID 1053176). The following applies: PMA-differentiated THP-1, IRF3 reporter luminescence; stronger effect = higher value.

The source made the active and inactive calls. No rule for the calls is given here.

Sequence of Cellular tumor antigen p53 (Homo sapiens) (P04637 whole entry, looked up): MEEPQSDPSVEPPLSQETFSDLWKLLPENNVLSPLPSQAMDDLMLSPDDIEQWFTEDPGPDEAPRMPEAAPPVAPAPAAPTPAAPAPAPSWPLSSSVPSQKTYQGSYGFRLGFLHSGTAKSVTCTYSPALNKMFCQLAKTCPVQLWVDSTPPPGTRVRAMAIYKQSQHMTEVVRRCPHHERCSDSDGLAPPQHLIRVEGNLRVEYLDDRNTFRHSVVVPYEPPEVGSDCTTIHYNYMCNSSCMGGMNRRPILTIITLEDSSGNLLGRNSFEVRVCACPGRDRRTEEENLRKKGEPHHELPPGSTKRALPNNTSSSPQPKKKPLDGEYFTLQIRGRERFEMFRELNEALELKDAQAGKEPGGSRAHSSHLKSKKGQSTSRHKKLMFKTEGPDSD

As for `Cn1cc(C2=C(c3cn(C)c4cc(N)ccc34)C(=O)NC2=O)c2ccccc21`, in assay [1], the liver cell % of control amounted to 85.5% and the parasite % of control was 26.4% (inactive). Besides, in assay [2], the percent of negative control (+Dex) was 96% (inactive) and the z-score was -2.26. For the same compound, in assay [3], the EGFP object count was determined as 41.5 and the EGFP/DsRed ratio was 0.462 (inactive). The fraction signal in assay [4] is -0.0115 (inactive).

On to `O=C1NC(=NCc2ccccc2Br)SC1=Cc1ccc2ncccc2c1`, for which, in assay [1], the liver cell % of control was determined as 130% and the parasite % of control was 32.9% (inactive). Besides, in assay [2], the percent of negative control (+Dex) was 85.5% (inactive) and the z-score was -0.56. Besides, in assay [3], the EGFP object count worked out at 8 and the EGFP/DsRed ratio was 0.253 (inactive). Further, the fraction signal in assay [4] was -0.0095 (inactive).

`Cn1cc(C2=C(c3cc[nH]c3)C(=O)NC2=O)c2ccccc21`: in assay [1], the liver cell % of control is 109% and the parasite % of control was 26.8% (inactive). Besides, in assay [2], the percent of negative control (+Dex) is 104% (inactive) and the z-score is 0.12. Moreover, in assay [3], the EGFP object count was found to be 3 and the EGFP/DsRed ratio is 0.329 (inactive). For the same compound, in assay [4], the fraction signal was -0.0025 (inactive).

Turning to `COc1ccc(O)c(C(=O)c2ccc(C(=O)O[C@H]3CCCNC[C@@H]3NC(=O)c3ccncc3)cc2)c1F`, in assay [1], the liver cell % of control came to 113% and the parasite % of control was 109% (inactive). For the same compound, in assay [2], the percent of negative control (+Dex) was 62% (active) and the z-score was -1.53. Also, in assay [3], the EGFP object count came out at 15.5 and the EGFP/DsRed ratio is 0.253 (inactive). The fraction signal in assay [4] is 0.001 (inactive).

With `O=C1NC(=NCc2cccs2)SC1Cc1ccc2ncccc2c1` (stereo not given), in assay [1], the liver cell % of control is 108% and the parasite % of control was 12.8% (inactive). Further, in assay [2], the percent of negative control (+Dex) was 96% (inactive) and the z-score is -0.14. Also, in assay [3], the EGFP object count came out at 2.5 and the EGFP/DsRed ratio was 0.109 (inactive). Besides, the fraction signal in assay [4] was 0.0035 (inactive).

Take `CNCC#Cc1c(F)ccc2c1C(=Cc1[nH]ccc1OC)C(=O)N2`: in assay [1], the liver cell % of control was 149% and the parasite % of control was 6.77% (inactive). Besides, in assay [2], the percent of negative control (+Dex) is 162% (active) and the z-score was 1.97. Also, in assay [3], the EGFP object count came to 39 and the EGFP/DsRed ratio is 0.619 (inactive). For the same compound, the fraction signal in assay [4] is -0.0115 (inactive).

`O=C1NC(=NCc2ccccc2Cl)SC1=Cc1ccc2ncccc2c1`: in assay [1], the liver cell % of control was found to be 108% and the parasite % of control was 42.1% (inactive). For the same compound, in assay [2], the percent of negative control (+Dex) was 95% (inactive) and the z-score is -0.715. Moreover, in assay [3], the EGFP object count was found to be 9 and the EGFP/DsRed ratio was 0.384 (inactive). Moreover, in assay [4], the fraction signal was -0.0075 (inactive).

With `COc1cc[nH]c1C=C1C(=O)Nc2ccc(F)c(I)c21`, in assay [1], the liver cell % of control turned out to be 98.3% and the parasite % of control was 40.2% (inactive). For the same compound, in assay [2], the percent of negative control (+Dex) was 98% (inactive) and the z-score was determined as 0.98. Further, in assay [3], the EGFP object count turned out to be 46 and the EGFP/DsRed ratio was 0.596 (inactive). Further, in assay [4], the fraction signal was 0.0015 (inactive).

With `Nc1c(C(=O)c2cccc(C#CCN3CCOCC3)c2)cnn1-c1ccc(F)cc1`, in assay [1], the liver cell % of control is 159% and the parasite % of control was 75.7% (inactive). Moreover, in assay [2], the percent of negative control (+Dex) is 120% (inactive) and the z-score was 1.29. In assay [3], the EGFP object count came to 2.5 and the EGFP/DsRed ratio was 0.12 (inactive). In addition, the fraction signal in assay [4] is 0.0055 (inactive).

As to `Cn1c(=O)c(Oc2cccc(F)c2)cc2cnc(NC3CCOCC3)nc21`, in assay [1], the liver cell % of control was found to be 112% and the parasite % of control was 65.8% (inactive). In assay [2], the percent of negative control (+Dex) was 101% (inactive) and the z-score came out at 0.78. In addition, in assay [3], the EGFP object count was determined as 4 and the EGFP/DsRed ratio was 0.127 (inactive). In assay [4], the fraction signal was 0.0015 (inactive).

`O=C1OC(=O)C(c2c[nH]c3ccccc23)=C1c1c[nH]c2ccccc12`: in assay [1], the liver cell % of control is 99.6% and the parasite % of control was 48.8% (inactive). Also, in assay [2], the percent of negative control (+Dex) was 95% (inactive) and the z-score turned out to be 1. Moreover, in assay [3], the EGFP object count turned out to be 3.5 and the EGFP/DsRed ratio was 0.0625 (inactive). For the same compound, the fraction signal in assay [4] was -0.018 (inactive).

Take `O=C1NC(=NCC(CO)c2ccccc2)SC1=Cc1ccc2ncccc2c1` (stereo not given): in assay [1], the liver cell % of control was found to be 106% and the parasite % of control was 72.5% (inactive). In addition, in assay [2], the percent of negative control (+Dex) was 86% (inactive) and the z-score is -0.105. In addition, in assay [3], the EGFP object count was determined as 0.5 and the EGFP/DsRed ratio was 0.00131 (inactive). The fraction signal in assay [4] is 0.006 (inactive).

Consider `COc1cccc(C(=O)c2sc(Nc3ccc(N4CCN(C(C)C)CC4)cc3)nc2N)c1`, for which, in assay [1], the liver cell % of control stood at 86.7% and the parasite % of control is 389% (inactive). For the same compound, in assay [2], the percent of negative control (+Dex) was 112% (inactive) and the z-score came to 1.07. Moreover, in assay [3], the EGFP object count worked out at 2.5 and the EGFP/DsRed ratio was 0.139 (inactive). Moreover, the fraction signal in assay [4] is -0.02 (inactive).

In the case of `OCCn1c(-c2ccncc2)c(-c2ccc(F)cc2)c2ncccc21`, in assay [1], the liver cell % of control turned out to be 114% and the parasite % of control is 46% (inactive). In addition, in assay [2], the percent of negative control (+Dex) is 99.5% (inactive) and the z-score was 0.305. In addition, in assay [3], the EGFP object count is 5.5 and the EGFP/DsRed ratio is 0.119 (inactive). The fraction signal in assay [4] is -0.0135 (inactive).

Turning to `COc1cccc(C2=C(c3cn(C)c4cc(C)ccc34)C(=O)NC2=O)c1`, in assay [1], the liver cell % of control is 112% and the parasite % of control was 29% (inactive). In assay [2], the percent of negative control (+Dex) is 98.5% (inactive) and the z-score was -1.5. Also, in assay [3], the EGFP object count came to 24 and the EGFP/DsRed ratio was 0.336 (inactive). Also, in assay [4], the fraction signal is -0.005 (inactive).

Take `Nc1[nH]nc2nc(-c3cccs3)cc(C(F)(F)F)c12`: in assay [1], the liver cell % of control was determined as 104% and the parasite % of control is 41.7% (inactive). Moreover, in assay [2], the percent of negative control (+Dex) was 73% (active) and the z-score is -2.23. In addition, in assay [3], the EGFP object count was 4 and the EGFP/DsRed ratio was 0.138 (inactive). The fraction signal in assay [4] is -0.0165 (inactive).

As to `Cn1cc(C2=C(c3ccccc3[N+](=O)[O-])C(=O)NC2=O)c2ccccc21`, in assay [1], the liver cell % of control was found to be 80.1% and the parasite % of control is 121% (inactive). In addition, in assay [2], the percent of negative control (+Dex) was 147% (active) and the z-score was -1.21. Moreover, in assay [3], the EGFP object count turned out to be 19 and the EGFP/DsRed ratio was 0.315 (inactive). Further, in assay [4], the fraction signal is 0.0035 (inactive).

Consider `Nc1c(C(=O)c2cccc(C(O)(CO)CO)c2)cnn1-c1ccc(F)cc1`, for which, in assay [1], the liver cell % of control is 95.6% and the parasite % of control was 51.5% (inactive). In addition, in assay [2], the percent of negative control (+Dex) is 104% (inactive) and the z-score was 0.905. For the same compound, in assay [3], the EGFP object count amounted to 3 and the EGFP/DsRed ratio is 0.0614 (inactive). Besides, the fraction signal in assay [4] is 0.0095 (inactive).

Turning to `Nc1c(C(=O)c2ccc(CCCN3CCOCC3)cc2)cnn1-c1ccc(F)cc1`, in assay [1], the liver cell % of control stood at 119% and the parasite % of control was 61% (inactive). Moreover, in assay [2], the percent of negative control (+Dex) is 106% (inactive) and the z-score was determined as 0.435. In assay [3], the EGFP object count turned out to be 2 and the EGFP/DsRed ratio was 0.0463 (inactive). In assay [4], the fraction signal was 0.001 (inactive).

`Nc1c(C(=O)c2cccc(OCC(O)CO)c2)cnn1-c1ccc(F)cc1` (stereo not given): in assay [1], the liver cell % of control stood at 125% and the parasite % of control is 58.2% (inactive). Besides, in assay [2], the percent of negative control (+Dex) was 110% (inactive) and the z-score worked out at 1.27. Besides, in assay [3], the EGFP object count came to 1.5 and the EGFP/DsRed ratio was 0.00398 (inactive). The fraction signal in assay [4] was -0.0115 (inactive).

For the origin of these results see PubChem BioAssay.
